The antibiotic and cytotoxicity screens of Wong et al. (2023)
Out of some 39,000 compounds screened, about 3,300 (8.5%) were called active. The list comes from a sample in which actives are over-represented; it also holds similar structures and randomly drawn compounds.

Test system: HepG2
Assay: cytotoxicity call (relative viability < 0.9)
Settings: 10 µM

Compound | cytotoxicity call
O=C(C[C@H]1C[C@@H]2c3cc(NC(=O)NC4CCCC4)ccc3O[C@@H]2[C@@H](CO)O1)NCc1ccc2c(c1)OCO2 | inactive
Cc1cc(O)c(-c2ccc([C@@H](C)CN)cc2)c2c1[nH]c(=O)c1sccc12 | active
C[C@@H]1CN([C@@H](C)CO)C(=O)c2cccc(NC(=O)CCCCCC(=O)Nc3ccccc3N)c2O[C@@H]1CN(C)S(=O)(=O)c1cn(C)cn1 | inactive
CN(C)C(=O)c1cccc(-c2cccc(-c3nc(C(=O)N4CCCCC4)cc4c3[C@H](CCO)N([S@@](=O)C(C)(C)C)C4)c2)c1 | inactive
C[C@H]1CN([C@@H](C)CO)C(=O)Cc2cc(NC(=O)Nc3cccc4ccccc34)ccc2O[C@H]1CN(C)Cc1ccc(C(F)(F)F)cc1 | active
COc1ccc(NC(=O)Nc2cccc3c2O[C@@H](CN(C)Cc2ccc(-c4ccccc4)cc2)[C@@H](C)CN([C@H](C)CO)C3=O)cc1 | inactive
COc1cc(C(=O)OCCCN2CCN(CCCOC(=O)c3cc(OC)c(OC)c(OC)c3)CC2)cc(OC)c1OC | inactive
C=CCC[C@H](Cc1ccc(F)cc1)C(=O)OC[C@@H](Cc1c[nH]c2ccccc12)NC(=O)[C@@H](CC=C)CC(=O)N[C@@H](CO)Cc1ccccc1 | inactive
Cc1ccc(S(=O)(=O)Nc2ccc3c(c2)C(=O)N([C@H](C)CO)C[C@H](C)[C@@H](CN(C)C(=O)NC2CCCCC2)OCCCC[C@@H](C)O3)cc1 | inactive
C[C@H](CO)N1C[C@H](C)[C@@H](CN(C)Cc2ccc(Oc3ccccc3)cc2)Oc2c(NC(=O)CCCCCC(=O)Nc3ccccc3N)cccc2C1=O | inactive
C[C@H]1CN([C@@H](C)CO)C(=O)Cc2cc(NS(=O)(=O)c3ccc(F)cc3)ccc2O[C@@H]1CN(C)Cc1ccc(Oc2ccccc2)cc1 | inactive
C[C@@H]1CN([C@H](C)CO)C(=O)c2cc(NC(=O)Cc3ccccc3)ccc2O[C@@H]1CN(C)Cc1ccc(Cl)c(Cl)c1 | inactive
C[C@H](CO)N1C[C@H](C)[C@@H](CN(C)Cc2ccc3c(c2)OCO3)Oc2ccc(NC(=O)Nc3cccc4ccccc34)cc2C1=O | inactive
C[C@@H]1CN([C@@H](C)CO)C(=O)c2cc(NS(=O)(=O)c3ccc(F)cc3)ccc2O[C@H]1CN(C)Cc1ccc(-c2ccccc2)cc1 | inactive
C[C@@H]1CCCCO[C@H](CN(C)Cc2ccc(C(=O)O)cc2)[C@@H](C)CN([C@H](C)CO)C(=O)c2cc(NS(=O)(=O)c3ccccc3)ccc2O1 | inactive
Nc1ncnc2c1ncn2[C@@H]1O[C@H](COP(=O)(O)OP(=O)(O)OP(=O)(O)OP(=O)(O)OC[C@H]2O[C@@H](n3cnc4c(N)ncnc43)[C@H](O)[C@@H]2O)[C@@H](O)[C@H]1O | active
C[C@@H]1CN([C@@H](C)CO)C(=O)c2cccc(NS(=O)(=O)c3cccs3)c2O[C@@H]1CN(C)Cc1ccc(Oc2ccccc2)cc1 | inactive
C[C@@H]1CN([C@@H](C)CO)C(=O)c2cc(NC(=O)Nc3ccc(C(F)(F)F)cc3)ccc2O[C@@H](C)CCCCO[C@@H]1CN(C)Cc1ccc2c(c1)OCO2 | inactive
Nc1cncc(Cl)n1 | inactive
C[C@H](CO)N1C[C@H](C)[C@@H](CN(C)Cc2ccccc2)Oc2cc(C#CC(C)(C)O)ccc2S1(=O)=O | inactive
Cc1noc(C)c1NC(=O)N(C)C[C@@H]1OCCCC[C@H](C)Oc2ccc(NS(=O)(=O)c3ccccc3)cc2C(=O)N([C@@H](C)CO)C[C@H]1C | inactive
Cc1ccc(S[C@]2(C(=O)NCCN3CCOCC3)CC(=O)N(Cc3cc(C(F)(F)F)cc(C(F)(F)F)c3)[C@@H]2c2ccc(CO)cc2I)cc1 | inactive

Compound | cytotoxicity call
COc1cccc(S(=O)(=O)N2C[C@@H](O)COC[C@@H]3O[C@H](CC(=O)NCCCN4CCOCC4)CC[C@H]32)c1 | inactive
N#CCSc1n[nH]c(=O)[nH]c1=O | inactive
C[C@@H]1CN([C@H](C)CO)C(=O)Cc2cc(NC(=O)NC3CCCCC3)ccc2O[C@@H]1CN(C)Cc1ccc(Oc2ccccc2)cc1 | active
CCNC(=O)c1sc(C)nc1N | active
Cc1ccc(S[C@]2(C(=O)O)CC(=O)N(C3Cc4ccccc4C3)[C@@H]2c2ccc(CO)cc2I)cc1 | inactive
COc1ccc(NC(=O)Nc2ccc3c(c2)C(=O)N([C@@H](C)CO)C[C@@H](C)[C@@H](CN(C)Cc2ccc(Cl)c(Cl)c2)O3)cc1 | inactive
C[C@H]1CN([C@@H](C)CO)C(=O)c2cc(Br)cnc2O[C@@H]1CN(C)S(=O)(=O)c1cn(C)cn1 | inactive
Cc1cc(C(=O)Nc2cccc3c2O[C@@H](CN(C)S(=O)(=O)c2ccc(F)cc2)[C@@H](C)CN([C@H](C)CO)C3=O)n(C)n1 | inactive
COc1ccc2c3c(n(c2c1)C)[C@H](CO)N(C[C@]13CCN(CC1)C(=O)CC1CC1)C(=O)CN1CCOCC1 | inactive
COc1ccc(CN(C)C[C@@H]2Oc3ccc(NS(=O)(=O)c4cn(C)cn4)cc3CC(=O)N([C@@H](C)CO)C[C@@H]2C)cc1 | inactive
CC(C)(C)[S@@](=O)N1Cc2cc(C(=O)NCC(F)(F)F)nc(-c3cccc(-c4cccc(F)c4)c3)c2[C@H]1CCO | inactive
C[C@H]1CN([C@@H](C)CO)C(=O)Cc2cc(NC(=O)Cc3ccccc3)ccc2O[C@@H]1CN(C)Cc1ccc(Cl)c(Cl)c1 | inactive
CN(C)CCC=C1c2ccccc2COc2ccc(CC(=O)O)cc21.Cl | inactive
COc1ccc(NC(=O)Nc2ccc3c(c2)[C@H]2C[C@H](CC(=O)NCc4ccccn4)O[C@@H](CO)[C@H]2O3)cc1 | inactive
C[C@@H]1CN([C@H](C)CO)C(=O)Cc2cc(NC(=O)Nc3cccc4ccccc34)ccc2O[C@H]1CN(C)C(=O)Nc1cccc2ccccc12 | inactive
O=C(NCc1ccccn1)C1CCNCC1 | inactive
C[C@@H]1CCCCO[C@H](CN(C)Cc2ccc3c(c2)OCO3)[C@@H](C)CN([C@@H](C)CO)C(=O)c2cc(NS(=O)(=O)c3ccc(Cl)cc3)ccc2O1 | inactive
COc1ccc(C(C)=O)c(O)c1 | inactive
C[C@@H]1CN([C@H](C)CO)C(=O)Cc2cc(NC(=O)Cc3cn(C)c4ccccc34)ccc2O[C@@H]1CN(C)C(=O)Nc1ccc(C(F)(F)F)cc1 | inactive
C[C@H](CO)N1C[C@H](C)[C@H](CN(C)Cc2ccc(Oc3ccccc3)cc2)Oc2ccc(NC(=O)Nc3ccc4c(c3)OCO4)cc2C1=O | inactive
Cc1noc(C)c1NC(=O)N(C)C[C@H]1OCCCC[C@H](C)Oc2ccc(NC(=O)CCC(F)(F)F)cc2C(=O)N([C@H](C)CO)C[C@@H]1C | inactive
C[C@H](CO)N1C[C@H](C)[C@H](CN(C)Cc2ccc(-c3ccccc3)cc2)Oc2ccc(NC(=O)CCCCCC(=O)Nc3ccccc3N)cc2CC1=O | active

Compound | cytotoxicity call
CC(C)NC(=O)N[C@H]1C=C[C@@H](CC(=O)NCCCN(C)C)O[C@@H]1CO | inactive
O=[N+]([O-])c1ccc(Oc2ccc(-c3ccccc3)cc2)cc1 | active
COC(=O)[C@@]12CCC(C)(C)C[C@@H]1[C@@H]1C(=O)C=C3[C@]4(C)C=C(C#N)C(=O)C(C)(C)[C@H]4CC[C@]3(C)[C@@]1(C)CC2 | active
CCCCCCCCCCCCCCCC[N+](C)(C)C | active
CC1OC(OC2C(O)CC(OC3C(O)CC(OC4CCC5(C)C(CCC6C5CCC5(C)C(C7=CC(=O)OC7)CCC65O)C4)OC3C)OC2C)CC(O)C1O (centres undefined) | active
Cc1noc(C)c1S(=O)(=O)Nc1cccc2c1O[C@@H](CN(C)Cc1ccncc1)[C@@H](C)CN([C@@H](C)CO)C2=O | inactive
O=C(C[C@@H]1CC[C@@H]2[C@H](COC[C@@H](O)CN2S(=O)(=O)c2cccc(Cl)c2)O1)NCc1ccc2c(c1)OCO2 | inactive
COCCOC(=O)N1C(=O)[C@@]2(c3cc(C#CCNC(N)=O)ccc31)[C@H](c1ccc(O)cc1)N1[C@H](c3ccccc3)[C@H](c3ccccc3)OC(=O)[C@H]1[C@@H]2C(=O)N1CCc2cc(OC)c(OC)cc2C1 | inactive
C[C@@H]1CCCCO[C@H](CN(C)CC2CCCCC2)[C@H](C)CN([C@@H](C)CO)C(=O)c2cc(NC(=O)Nc3ccc4c(c3)OCO4)ccc2O1 | active
O=C1CCC(c2ccc(O)cc2)CC1 | inactive
C[C@@H]1CN([C@H](C)CO)C(=O)Cc2cc(NS(=O)(=O)c3ccccc3)ccc2O[C@H]1CN(C)Cc1ccc(C(=O)O)cc1 | inactive
C[C@@H]1CN([C@@H](C)CO)C(=O)c2cc(NC(=O)Cn3cnnn3)ccc2O[C@@H]1CN(C)C(=O)Nc1cccc2ccccc12 | inactive
OCCN1CNC(=S)NC1 | inactive
CN(CC(=O)Nc1cccc(S(=O)(=O)N2CCOCC2)c1)CC(=O)Nc1ccc(Cl)c(C(F)(F)F)c1 | inactive
C=CC[C@@H](CC(=O)NCCO)C(=O)N[C@H](COC(=O)[C@H](CC=C)CC(=O)OC(C)(C)C)Cc1c[nH]c2ccccc12 | inactive
C[C@@H]1CN([C@H](C)CO)C(=O)Cc2cc(NC(=O)CCCN(C)C)ccc2O[C@H]1CN(C)Cc1ccc(Oc2ccccc2)cc1 | active
CCOC(=O)c1c(CN2CCN(Cc3ccccc3)CC2)n(-c2ccccc2)c2cc(Br)c(OC)cc12 | inactive
COc1ccc(-c2cnc3c(c2)C(=O)N([C@H](C)CO)C[C@H](C)[C@H](CN(C)C(=O)C2CCOCC2)O3)cc1 | inactive
C[C@@H]1CCCCO[C@@H](CN(C)S(C)(=O)=O)[C@H](C)CN([C@H](C)CO)C(=O)c2cc(N(C)C)ccc2O1 | inactive
CN(C)CC(=O)N[C@H]1CC[C@H](CC(=O)NCCN2CCCCC2)O[C@H]1CO | inactive
